PubChem BioAssay (EPA / NIEHS)
“And” between values parts separate entries of the source, which are not always exact repeats. Equal entries are not always repeated. Results filed as inconclusive are left out. Some structures have more than one record in an assay (separate samples or runs), and their calls can disagree. The source made the active and inactive calls. Rule for the calls: active = hit-call score of the fitted dose curve at least 0.9, where 1 is the maximum; inconclusive = response in the unintended direction; inactive = score below 0.9.

Key:
[1] = target: Cellular tumor antigen p53 (Homo sapiens) (UniProt P04637); experiment: TOX21_p53_BLA_p2_ratio: Tox21 HCT-116 p53 Agonism Beta-lactamase Assay, Ratio, Phase 2 (AID 2283592)
Summary of the method: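 Readout: blue/green (460/530 nm) FRET emission ratio after 2 h CCF4-AM loading at room temperature, excitation 405 nm. HCT116 p53 bla cells, 16 h compound exposure at 37C, 5% CO2; agonist direction fitted against DMSO baseline.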

[2] = TOX21_p53_BLA_p3_viability: Viability Assessment in the Tox21 HCT-116 p53 Agonism Beta-lactamase Assay, Phase 3 (AID 2283593);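 note: cells exposed to compound for 16 h before reading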
Summary of the method: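 HCT116 cells, 4000/well, dosed 5 h after plating by pin transfer (217-fold dilution from DMSO stock) and incubated 16 h at 37C, 5% CO2. Viability read as ATP luminescence with CellTiter-Glo after 30 min at room temperature.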

[3] = target: Cellular tumor antigen p53 (Homo sapiens) (UniProt P04637); experiment: TOX21_p53_BLA_p3_ratio: Tox21 HCT-116 p53 Agonism Beta-lactamase Assay, Ratio, Phase 3 (AID 2283596)
Summary of the method: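 Cells were seeded at 4000/well, rested 5 h at 37C, then dosed with DMSO compound solutions (217-fold dilution) for 16 h. CCF4-AM substrate was loaded for 2 h at room temperature, and the 460/530 nm emission ratio was fitted for gain of signal versus DMSO.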

[4] = TOX21_p53_BLA_p4_viability: Viability Assessment in the Tox21 HCT-116 p53 Agonism Beta-lactamase Assay, Phase 4 (AID 2283597);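 note: hits lower the luminescence signal meaning cytotoxicity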
Summary of the method: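 ATP content by CellTiter-Glo luminescence, 30 min RT, read after the beta-lactamase ratio step. Cells: HCT116, 4000/well, compound added after 5 h, exposure 16 h at 37C. Signal loss = reduced viability.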

[5] = target: Cellular tumor antigen p53 (Homo sapiens) (UniProt P04637); experiment: TOX21_p53_BLA_p5_ratio: Tox21 HCT-116 p53 Agonism Beta-lactamase Assay, Ratio, Phase 5 (AID 2283599)
Summary of the method: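 HCT-116 p53-bla cells (4000/well) plated 5 h, dosed with compound (217-fold DMSO dilution) for 16 h at 37 C; CCF4-AM substrate 2 h at room temperature. Activity is the 460/530 nm emission ratio (405 nm excitation), fitted in gain-of-signal direction versus DMSO.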

[6] = TOX21_p53_BLA_p5_viability: Viability Assessment in the Tox21 HCT-116 p53 Agonism Beta-lactamase Assay, Phase 5 (AID 2283600)
Summary of the method: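 ATP luminescence (CellTiter-Glo, 30 min, RT) served as the viability read-out, with loss of signal indicating cytotoxicity. Compounds in DMSO were pinned at a 217-fold dilution onto 4000 cells/well and incubated 16 h, 37C.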

[7] = target: Cellular tumor antigen p53 (Homo sapiens) (UniProt P04637); experiment: TOX21_p53_BLA_p4_ratio: Tox21 HCT-116 p53 Agonism Beta-lactamase Assay, Ratio, Phase 4 (AID 2283601)
Summary of the method: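 HCT-116 p53 beta-lactamase reporter cells (4000/well) preincubated 5 h, then compound (217-fold dilution of DMSO stock) for 16 h at 37C. CCF4-AM substrate added 2 h at room temperature; 460/530 nm emission ratio fitted upward versus DMSO.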

[8] = TOX21_TRB_BLA_Antagonist_Followup_viability: Viability Assessment in the Tox21 Thyroid Hormone Receptor beta Antagonism Beta-lactamase (BLA) Follow-Up Assay (AID 2283961)
Summary of the method: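 Viability read as CellTiter-Glo ATP luminescence (loss of signal = cytotoxicity) in the same plates as the TRβ-bla readout. TRβ-LBD/GAL4 UAS-bla HEK293T cells were exposed to compounds, 11 concentrations in triplicate, for 18 h at 37C/5% CO2.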

[9] = TOX21_TR_RXR_BLA_Antagonist_Followup_viability: Viability Assessment in the Tox21 Thyroid Hormone Receptor beta Retinoid X Receptor alpha (RXRa) Antagonism Beta-lactamase (BLA) Follow-Up Assay (AID 2283979)
Summary of the method: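 RXRa-bla HEK293T cells (2,500/well, phenol red-free DMEM, 2% charcoal-stripped FBS) were attached 5 h, then exposed to compounds at 11 concentrations in triplicate for 16 h at 37C. Viability measured by CellTiter-Glo ATP luminescence, bidirectional fitting versus DMSO.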

Measured: AC50

Cellular tumor antigen p53 (Homo sapiens), sequence (P04637 whole entry, looked up): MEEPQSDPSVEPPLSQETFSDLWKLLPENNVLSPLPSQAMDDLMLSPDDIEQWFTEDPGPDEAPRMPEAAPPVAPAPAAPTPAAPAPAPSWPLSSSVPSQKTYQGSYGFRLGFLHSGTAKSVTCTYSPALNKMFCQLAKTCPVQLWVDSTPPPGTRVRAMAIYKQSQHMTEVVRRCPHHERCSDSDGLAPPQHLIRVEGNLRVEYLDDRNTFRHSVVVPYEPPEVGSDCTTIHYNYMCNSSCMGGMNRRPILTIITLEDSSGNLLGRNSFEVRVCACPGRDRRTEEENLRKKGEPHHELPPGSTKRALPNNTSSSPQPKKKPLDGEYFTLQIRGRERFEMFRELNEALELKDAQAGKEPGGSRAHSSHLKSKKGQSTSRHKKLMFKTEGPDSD

O=C(O)Cc1ccccc1Oc1ccc(Cl)cc1Cl
inactive: [1] | [2] | [3] | [4] | [5] | [6] | [7]

CC(C)(C)C(=O)OCOC(=O)[C@@H]1N2C(=O)[C@@H](N=CN3CCCCCC3)[C@H]2SC1(C)C
inactive: [1] | [2] | [3] | [4] | [5] | [6] | [7]

O=C(O)Cc1ccc(-c2ccccc2)cc1
inactive: [1] | [2] | [3] | [4] | [5] | [6] | [7]

COc1ncnc(NS(=O)(=O)c2ccc(N)cc2)c1OC
inactive: [1] | [2] | [3] | [4] | [5] | [6] | [7]

NCCCNCCSP(=O)(O)O
inactive: [1] | [2] | [3] | [4] | [5] | [6] | [7]

Cc1ccc(C(=O)C(C)CN2CCCCC2)cc1 (centres undefined)
inactive: [1] | [2] | [3] | [4] | [5] | [6] | [7]

CC(C)COC(=O)c1ccc(O)cc1
inactive: [1] | [2] | [3] | [4] | [5] | [6] | [7]

Oc1ccc(OCc2ccccc2)cc1
active: [1] 25.1 µM and 9.17 µM | [3] 25.7 µM and 10.9 µM | [7] 9.05 µM
inactive: [2] | [4] | [5] | [6] | [7] | [8] | [9]
